Screening results (PubChem BioAssay)
This is a sample that favours compounds with a hit; in the whole collection about 3% have one here.
KKLEB cytotox = CF airway cell cytotoxicity counter-screen; AID 602141; activity change (cytotoxicity), % at 5 µM; hit rate 0.36% among 360,000; KKLEB CF airway cells viability, ATPlite luminescence, overnight; hits give low values; cells stimulated with P. aeruginosa culture filtrate;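 active = corrected activity change at or below -50% at 5 µM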
HIF-2a inh = HIF-2a inhibition | hit rate 0.72% among 360,000 | 786-0 RCC cells HIF-2a reporter, luciferase luminescence, overnight | inhibition, % at 18.8 µM;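 active = inhibition of the luminescence signal of 40% or more relative to plate controls, in a single-dose primary screen at 18.75 µM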
CF NFkB inh = cystic fibrosis NF-kB activation inhibition; KKLEB NF-kB-GFP reporter, PAF-induced, GFP fluorescence overnight; inhibition, % at 5 µM; hit rate 0.86% among 360,000;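 active = at least 50% inhibition at 5 µM, scaled per plate between neutral and stimulator controls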;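 note: PAF is a Pseudomonas aeruginosa culture filtrate used as stimulus; plate controls were PAF-stimulated DMSO wells for no effect and unstimulated DMSO wells for full effect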
Peg3 promoter = Peg3 promoter activity inhibition | hit rate 1.7% among 360,000 | inhibition, % at 20 µM | HeLa PEG-Prom luciferase reporter, luminescence, overnight;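 active = inhibition of at least 50% at 20 µM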
ABHD5-PLIN5 inh = inhibitors of human ABHD5-perilipin-5 interaction; hit rate 0.78% among 360,000; AID 602281; Split G. princeps luciferase complementation, luminescence, 4 h; inhibition, % at 4 µM;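 active = inhibition above the mean inhibition across every tested compound plus 3 SD, cut at about 22% in these data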;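 note: 0% = DMSO only wells and the 100% control is not disclosed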
Target sequence (Q00G26 whole entry, looked up): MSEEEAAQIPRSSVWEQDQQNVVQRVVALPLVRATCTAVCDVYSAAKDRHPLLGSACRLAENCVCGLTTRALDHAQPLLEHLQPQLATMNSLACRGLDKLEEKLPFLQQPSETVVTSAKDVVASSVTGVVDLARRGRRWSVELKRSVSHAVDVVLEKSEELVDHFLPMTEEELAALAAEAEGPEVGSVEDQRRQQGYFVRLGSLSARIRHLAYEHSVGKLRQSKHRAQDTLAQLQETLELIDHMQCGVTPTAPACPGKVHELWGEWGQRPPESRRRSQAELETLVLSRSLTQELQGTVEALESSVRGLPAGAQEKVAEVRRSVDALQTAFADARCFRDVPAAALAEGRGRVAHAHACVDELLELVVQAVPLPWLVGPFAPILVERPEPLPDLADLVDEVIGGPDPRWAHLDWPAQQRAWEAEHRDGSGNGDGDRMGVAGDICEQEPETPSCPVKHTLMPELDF
Target sequence (Q8WTS1 whole entry, looked up): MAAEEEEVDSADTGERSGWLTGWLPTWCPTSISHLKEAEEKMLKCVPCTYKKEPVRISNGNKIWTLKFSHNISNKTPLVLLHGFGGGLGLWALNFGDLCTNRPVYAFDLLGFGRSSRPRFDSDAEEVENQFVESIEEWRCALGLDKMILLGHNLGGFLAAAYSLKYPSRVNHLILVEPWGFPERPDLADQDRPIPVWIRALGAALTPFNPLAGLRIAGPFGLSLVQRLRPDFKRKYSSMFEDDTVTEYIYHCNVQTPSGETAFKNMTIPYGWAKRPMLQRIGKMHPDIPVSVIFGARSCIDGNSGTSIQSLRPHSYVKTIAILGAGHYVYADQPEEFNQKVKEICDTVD
MITF TRPM1 inh = inhibitors of MITF-driven TRPM1 promoter in melanoma cells; SK-MEL-5 TRPM1 promoter luciferase, 24 h; inhibition, % at 12.5 µM; hit rate 0.83% among 330,000; AID 488899;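 active = mean inhibition across replicates of 60% or more, whatever share of single replicates reaches that level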
CF NFkB conf = confirmation of cystic fibrosis induced NF-kB inhibitors; shares compounds with CF NFkB inh; KKLEB CF airway cells, PAF-induced NF-kB-GFP fluorescence, overnight; inhibition, % at 5 µM; hit rate 64% among 1,300; in the data active = inhibition above about 40%;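 note: stimulus PAF is a Pseudomonas aeruginosa filtrate and not platelet activating factor; plate controls were DMSO wells with stimulus for no effect and unstimulated DMSO wells for full effect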
Starred values were filed as active, the others as inactive; x = not tested or not shown.

SMILES	KKLEB cytotox	HIF-2a inh	CF NFkB inh	Peg3 promoter	ABHD5-PLIN5 inh	MITF TRPM1 inh	CF NFkB conf
Cc1nn(-c2cccc(Cl)c2)c2nc(C(F)(F)F)[nH]c(=O)c12	-1	-1	54*	42	-2	6	44*
CC1Cc2ccccc2N1C(=O)Cn1cnc2c1c(=O)n(C)c(=O)n2C (stereo not given)	19	7	-8	15	-3	5	x
Cc1ccc(S(=O)(=O)n2ccc3c(OCCOCCSCC(NC(=O)OC(C)(C)C)C(=O)O)cccc32)cc1 (stereo not given)	6	17	1	27	3	5	x
CC(=O)N[C@@H](Cc1c[nH]c2ccccc12)C(=O)NCc1ccccc1	5	2	-10	13	-1	4	x
Cn1cc([N+](=O)[O-])c(C(=O)Nc2ccc(-c3nc4ccccc4o3)cc2)n1	-36	-35	68*	51*	2	49	-87
COC(=O)c1ccc2nc(-c3ccc(C)cc3)c(CC3CCCCC3)n2c1	0	-22	15	-62	4	x	x
N#Cc1ccsc1NC(=O)c1ccc(Cl)c([N+](=O)[O-])c1	-25	-105	50*	-164	4	-14	68*
CC(=O)C1CCC2C3CCC4=CC(=O)CC[C@]4(C)[C@@]3(F)C(O)C[C@]12C (stereo not given in full)	26	27	56*	12	-1	-5	-50
CN(CCc1ccccc1)C(=O)c1ccc(NC(=O)Cc2ccc([N+](=O)[O-])cc2)cc1	-28	-8	12	22	-2	29	x
Cc1ccc(S(=O)(=O)CCC(=O)c2ccc(F)cc2)cc1	-44	15	85*	32	16	11	26
COc1ccc(CNC(=O)C2CCN(S(=O)(=O)c3ccc4c(c3)NC(=O)C(C)S4)CC2)cc1 (stereo not given)	-3	2	-8	3	2	5	x
CNc1ccc(C(=O)c2ccccc2C(=O)O)cc1[N+](=O)[O-]	-5	7	12	-5	6	0	x
Cc1ccc(C)c(NC(=O)CSc2nnc(NC(=O)C3CC3)s2)c1	-8	6	-3	12	-3	5	x
CC(=O)Nc1ccc2c(c1)CCc1ccccc1-2	0	-128	-14	-202	17	-28	x
O=Nc1ccc(NO)c2ccccc12	-19	0	85*	-23	7	x	54*
COc1cccc(N2CCN(c3nc(-c4ccccc4C)cc(=O)[nH]3)CC2)c1	-6	-53	67*	104*	-4	-3	39
CCOC(=O)CCNC(=O)N1CCCC(N(C)CCc2ccccc2)C1 (stereo not given)	-3	17	-5	-8	6	6	x
Cc1ccc2occ(/C=N/NC(=O)c3ccc(O)cc3)c(=O)c2c1	-24	19	66*	-6	-3	-7	29
O=C(Cn1ccccc1=S)c1ccc(Cl)c(Cl)c1	-4	-29	-2	5	2	x	x
CC(=O)Nc1nonc1-c1nc2ccccc2n1CC1CC1	-22	-8	60*	21	5	6	45*
CC1=C(C(=O)OCc2ccc3c(c2)OCO3)C(c2ccc(O)c([N+](=O)[O-])c2)NC(=O)N1 (stereo not given)	-8	20	69*	3	8	-3	76*
Cc1cc(OC(C)C(=O)Nc2ccncc2)ccc1Cl (stereo not given)	-8	17	9	29	0	7	x
COc1cccc(-c2sc3ccccc3c2-c2ccc(OCCN3CCCC3)cc2)c1	-28	-5	54*	100*	17	-2	31
O=C(CCn1cccn1)N1CCCC(Nc2ccc(F)c(F)c2)C1 (stereo not given)	-10	6	-6	3	-2	x	x
CCc1nc(CN(C)C(=O)C2CCC(=O)N(Cc3cccc(F)c3)C2)no1 (stereo not given)	20	-1	-36	5	-4	-1	x
SMILES	KKLEB cytotox	HIF-2a inh	CF NFkB inh	Peg3 promoter	ABHD5-PLIN5 inh	MITF TRPM1 inh	CF NFkB conf
CCC(=NCCc1c(C)[nH]c2ccc(C)cc12)C1=C(O)CC(c2ccccc2)CC1=O (stereo not given)	-20	28	57*	22	-3	22	78*
CCN(CC)CCNC(=O)Cc1nn(CC)c(=O)c2ccccc12	12	-9	10	9	6	-13	x
O=c1[nH]c2cc([N+](=O)[O-])ccc2c2ccccc12	16	-2	-120	29	7	-12	x
CN(CC(=O)Nc1ccc(Cl)c(Cl)c1)CC(=O)N1CCc2ccccc21	-3	-31	11	16	4	x	x
CCC(=O)c1ccc(O)c(OC)c1	-3	3	10	-6	4	18	x
COc1ccc(-c2cn[nH]c2-c2ccc(OCc3ccc([N+](=O)[O-])cc3)cc2O)cc1	2	-1	70*	-1	-3	-21	82*
CCOC(=O)C1(C)CCN1C(=O)COc1ccc(C(C)(C)C)cc1 (stereo not given)	2	-5	-9	-9	0	x	x
O=C1NC(=O)N2CCSC2(Cc2ccccc2)N1 (stereo not given)	-8	-5	19	-1	-26	3	x
c1cc(-c2cnc3cccnn23)c2cccnc2c1	-21	28	75*	6	5	x	51*
CC(C)C[C@@H]1COc2cccc(N(C)CCO)c2S(=O)(=O)N1	x	-1	x	x	4	x	x
Cc1ccc(NC(=O)N2CCCC2C(=O)Nc2nnc(C(C)C)s2)cc1 (stereo not given)	-3	6	2	-27	-7	-9	x
CC(C)C[C@H](NC(=O)OC(C)(C)C)c1nnc(SCc2ccccc2)o1	16	16	-4	15	-9	-2	x
CC(=O)N1CCc2c(sc(NC(=O)c3ccc([N+](=O)[O-])o3)c2C(N)=O)C1	-30	-65	96*	97*	11	x	31
O=C(NCc1ccc(F)cc1)C(c1ccccc1)N(C(=O)c1csnn1)c1ccccc1 (stereo not given)	3	24	61*	40	-4	-3	17
CCOC(=O)c1c(C)[nH]c(C(=O)OCC(=O)Nc2cc(C)ccc2OC)c1C	-42	25	50*	30	5	17	39
CCOc1cc(/C=C2\C(=O)ON=C2c2ccccc2)ccc1OC	2	12	-6	38	-9	18	x
Cc1noc(C)c1CCC(=O)Nc1cc(C(=O)O)ccc1Cl	1	13	3	-14	-4	x	x
CC(C)n1c(SCc2ccccc2F)nc2c1c(=O)n(C)c(=O)n2C	-5	21	57*	25	-5	-10	58*
